# Measurements: PubChem BioAssay (Tox21)
# Inconclusive results are not listed. A number with no mark means an inactive call. The source made the active and inactive calls. Calls come from the whole dose curve.
# Assay: p53 small molecule agonists, cell-based qHTS assay with human liver microsomes (AID 1963577);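 for activation: p53 response element beta-lactamase reporter cells with liver microsomes plus NADPH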
# Settings: HCT-116 p53RE-bla with human liver microsomes, ratio, 16 h; series mostly up to 66 µM; activation: at the top concentration
# Excerpt: National Center for Advancing Translational Sciences [NCATS]
# Division of Preclinical Innovation [DPI]
# U.S. Environmental Protection Agency [EPA]
# National Institutes of Environmental Health Sciences [NIEHS]
# National Toxicology Program [NTP]
# U.S. Food and Drug Administration [FDA]
# p53, a tumor suppressor protein, is activated following cellular insult, including DNA damage and other cellular stresses. The activation of p53 regulates cell fate by inducing DNA repair, cell cycle arrest, apoptosis, or cellular senescence. The activation of p53, therefore, is a good indicator of DNA damage and other cellular stresses. […] The activation of the reporter gene under culture conditions can be detected by fluorescence intensity.
# Tox21 Assay Protocol Summary:
# The p53RE-bla cells were dispensed at 4,000cells/3ul/well in 1536-well black-clear bottom plates. After the assay plates were incubated at 37 C, 5% CO2 incubator for 5 hours, 23 nL of compounds dissolved in DMSO, positive controls or DMSO only was transferred to the assay plate. Following compound addition, 3 uL of human liver microsomes (XenoTech, Kansas City, KS) at final concentration of 0.5 mg/mL and 1uL of Beta-Nicotinamide adenine dinucleotide 2-phosphate (NADPH) at final concentration of 0.5 mg/mL were transferred to the assay plate. The plates were incubated at 37 C for 16 hours. 1 uL of LiveBLAzer detection mixture was added to each well and the plates were incubated at room temperature in the dark for 2 h.
# % is set by controls: 0 for no effect and ±100 for the full control effect; potency is the fitted concentration of half-maximal effect.
Structure (SMILES),activation,Potency
CCCCCCCCCCCCCN1CC(C)OC(C)C1 (stereo not given),4.98%,–
CC(CCc1ccccc1)NC(C)C(O)c1ccc(O)cc1 (stereo not given),1.01% [at 30.3 µM],–
CCC(C)(c1ccc(O)cc1)c1ccc(O)cc1,-12.4%,–
O=S1(=O)OCC2C(CO1)C1(Cl)C(Cl)=C(Cl)C2(Cl)C1(Cl)Cl (stereo not given),-3.27%,–
CCOP(=S)(OCC)Oc1ncn(-c2ccccc2)n1,–,2890 nM (active)
CC(C)c1c(CN(C)C(C)Cc2ccccc2)n(C)n(-c2ccccc2)c1=O (stereo not given),1.21% [at 30.3 µM],–
COc1cccc2c1cc([N+](=O)[O-])c1c(C(=O)O)cc3c(c12)OCO3,-4.1%,–
CC(=O)c1cc2c(cc1C)C(C)(C)C(C)CC2(C)C (stereo not given),0.889%,–
C=CCC1([C@H](C)CCC)C(=O)NC(=O)NC1=O,-2.71%,–
CCC/C(=N\OCC)C1=C(O)CC(CC(C)SCC)CC1=O (stereo not given),-6.31%,–
CCCCCCCCc1ccc(O)cc1,-4.22%,–
ClC1=C(Cl)[C@]2(Cl)[C@H]3[C@H]([C@H]4C=C[C@H]3C4)[C@@]1(Cl)C2(Cl)Cl,-4.91%,–
CCC(C)Br (stereo not given),0.85%,–
COc1ccc2c(c1OC)C(=O)O[C@H]2[C@@H]1c2cc3c(cc2CCN1C)OCO3,8.47% [at 30.3 µM],–
Clc1ccc(CO/N=C(\Cn2ccnc2)c2ccc(Cl)cc2Cl)c(Cl)c1,11.8% [at 30.3 µM],–
CC#C[C@]1(O)CC[C@H]2[C@@H]3C[C@H](C)C4=CC(=O)CC[C@]4(C)[C@H]3CC[C@@]21C,-0.136% [at 30.3 µM],–
O=S1(=O)OC(c2cc(Br)c(O)c(Br)c2)(c2cc(Br)c(O)c(Br)c2)c2ccccc21,8.97%,–
CN(C)c1ccc(N)cc1,-1.61%,–
Clc1ccc(C2(Cn3cncn3)CC(Br)CO2)c(Cl)c1 (stereo not given),1.57%,–
CCN(C(C)=O)c1cccc(-c2ccnc3c(C#N)cnn23)c1,-5.88% [at 30.3 µM],–

Structure (SMILES),activation,Potency
CNC(C)Cc1ccc2c(c1)OCO2 (stereo not given),-0.393%,–
CCOC(=O)c1ncn2c1CN(C)C(=O)c1c(I)cccc1-2,-1.34% [at 30.3 µM],–
O=C(O)CBr,-2.72%,–
COC(=O)c1ccccc1S(=O)(=O)NC(=O)Nc1nc(C)nc(OC)n1,1.27%,–
O=[N+]([O-])c1ccc(Oc2ccc(C(F)(F)F)cc2[N+](=O)[O-])cc1,7.86%,–
O=C(Cl)c1ccc(Cl)cc1,-1.5%,–
[CH3][Hg][Cl],8.22%,–
N#CC(C#N)=Cc1ccc(O)c(O)c1,-6.14% [at 30.3 µM],–
CC1COC(Cn2cncn2)(c2ccc(Oc3ccc(Cl)cc3)cc2Cl)O1 (stereo not given),-14.1%,–
ClC1=C(Cl)[C@]2(Cl)[C@@H]3[C@@H](Cl)[C@H]4O[C@H]4[C@@H]3C1(Cl)C2(Cl)Cl,0.558%,–
CCSC(C)CC1CC(=O)C(/C(CC)=N/OC/C=C/Cl)=C(O)C1 (stereo not given),2.3% [at 30.3 µM],–
C[C@]12CC[C@H]3[C@@H](CCC4=CC(=O)CC[C@@H]43)[C@@H]1CC[C@@H]2OC(=O)CCc1ccco1,-12% [at 30.3 µM],–
O=C(CCCN1CCC(n2c(=O)[nH]c3ccccc32)CC1)c1ccc(F)cc1,-10.9% [at 30.3 µM],–
CC(Cl)(Cl)[N+](=O)[O-],1.29%,–
CC(C)(CCl)C(=O)Cl,-5.63%,–
CON(C)C(=O)Nc1ccc(Br)cc1,1.43%,–
O=C(OC1CCCCC1)c1ccccc1C(=O)OC1CCCCC1,0.364%,–
FC(F)OC(F)(F)C(F)Cl (stereo not given),-2.83%,–
O=C(N[C@@H]1N=C(c2ccccc2F)c2cccc3c2N(CC3)C1=O)c1cc2ccccc2[nH]1,-13.8% [at 30.3 µM],–
OCCCBr,5.19%,–
